# Where “and” joins values, the source holds several entries; their conditions need not be identical. Equal entries are not always repeated. Inconclusive results are not listed. Entries that show only a call come without a potency. Calls of active or inactive are those of the source. Unless noted, calls come from the whole dose curve; as a rule, active = well fitted curve in the direction sought with a large enough effect; inconclusive = small, poorly fitted or top-dose-only effect, or another doubt; inactive = no such curve, though single readings can be large; an effect the other way counts as inactive or inconclusive.
# Assays:
# [1] = Validation qHTS assay for inhibitors of Activation Induced Cytidine Deaminase (AID): UDG Counterscreen signal (AID 1347427)
# Summary of the method: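 Counterscreen read of UDG activity (2 U/mL, 4/3x) in the FRET deamination format with AID (1 uM, 4/3x), DJC20/DJC23 substrates (250 nM, 4x), 4 h at room temperature. NaOH stop, fluorescence at 560 ex/665 em.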
# [2] = target: Single-stranded DNA cytosine deaminase (Homo sapiens) (UniProt Q9GZX7); test: Validation qHTS assay for inhibitors of Activation Induced Cytidine Deaminase (AID): AID signal (AID 1347429)
# Summary of the method: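 Fluorescence at 540 nm excitation and 590 nm emission reports ssDNA cytosine deamination by AID, with UDG in the same well. Compound-treated reactions ran 4 hr at room temperature with DJC20/DJC23 substrate, followed by 30 min NaOH treatment.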
# [3] = Primary qHTS for inhibitors of La Crosse Virus (LACV) - induced cell death in SH-SY5Y cells (AID 1508616);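 note: top concentration of the series differs between compounds; higher means more rescue of cells from virus-induced death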
# Summary of the method: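 Protection against LACV-induced cell death is scored in SH-SY5Y cells exposed to compounds and virus (0.01 MOI) for 6 days. Data normalized to virus-infected DMSO wells and virus-free DMSO wells.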
# [4] = target: Calcium and integrin-binding protein 1 (Homo sapiens) (UniProt Q99828); test: Primary qHTS for Identification of Calcium Integrin Binding Protein 1 (CIB1) Competitor (AID 1508620);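 note: GST tagged CIB1 binding a fluorescein labelled alphaIIb integrin peptide tracer; top concentration of the series differs between compounds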
# Summary of the method: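 Fluorescence polarization competition: CIB1-GST (1 uM final) preincubated with compound 15 min at room temperature, then FITC-labeled alphaIIb peptide (100 nM final) added for another 15 min. Polarization read at Ex 480/Em 540.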
# [5] = qHTS to identify inhibitors of the type 1 interferon - major histocompatibility complex class I in skeletal muscle: primary screen against the NCATS Mechanism Interrogation Plate v5.0 (MIPE) Libary (AID 1347411); note: nearly all actives have a fitted effect of over 65% in size; note: potency is the fitted concentration of half-maximal effect
# Summary of the method: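 Luminescence from HiBiT-tagged endogenous HLA-B*08:01 served as the MHC class I read-out. CRISPR-engineered C25cl48 human myoblasts received 4.0 ng/ml IFN-beta plus compound for 24 hrs, with an 11-point, 1:3 series topping at 46 uM final.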
# [6] = Primary qHTS for small molecule stabilizers of the endoplasmic reticulum resident proteome: Secreted ER Calcium Modulated Protein (SERCaMP) assay (AID 1508630)
# Summary of the method: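 GLuc-SERCaMP-expressing SH-SY5Y cells, pretreated 16 h with compound, are challenged with thapsigargin to empty ER calcium stores; after 4 h, coelenterazine is added directly to the medium and luminescence is imaged.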
# [7] = target: Calcium and integrin-binding protein 1 (Homo sapiens) (UniProt Q99828); test: Confirmatory qHTS for Identification of Calcium Integrin Binding Protein 1 (CIB1) Competitor (AID 1508617); note: potency is the fitted concentration of half-maximal effect; nearly all actives have a fitted effect of over 65% in size
# Summary of the method: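 Fluorescence polarization competition: CIB1-GST (1 uM final) in 5 mM HEPES pH 7.4, 125 mM NaCl, 5 mM CaCl2, 0.01% Tween20 preincubated 15 min RT with compound (up to 114 uM), then FITC-alphaIIb peptide (100 nM) added, 15 min RT.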
# [8] = target: Cytochrome P450 2D6 (Homo sapiens) (UniProt P10635); test: Cytochrome P450 family 2 subfamily D member 6 (CYP2D6) small molecule antagonists: luciferase biochemical (cell-free) qHTS assay (AID 1645840; active = well fitted curve in the direction sought with a large enough effect in the repeat runs; an effect the other way counts as inactive or inconclusive; note: nearly all actives have a fitted effect of over 55% in size; note: potency is the fitted concentration of half-maximal effect)
# Summary of the method: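 P450-Glo luminescent screen: recombinant CYP2D6 enzyme–proluciferin substrate mix preincubated with compound 10 min at room temperature, then NADPH regeneration added for 1 h at room temperature. Detection reagent added for 20 min; luciferin light read as relative luminescence units.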
# [9] = target: Cytochrome P450 2C9 (Homo sapiens) (UniProt P11712); test: Cytochrome P450 family 2 subfamily C member 9 (CYP2C9) small molecule antagonists: luciferase biochemical (cell-free) qHTS assay (AID 1645842; active = well fitted curve in the direction sought with a large enough effect in the repeat runs; an effect the other way counts as inactive or inconclusive; note: nearly all actives have a fitted effect of over 55% in size; note: potency is the fitted concentration of half-maximal effect)
# Summary of the method: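 Luminescence, after 20 min with luciferin detection reagent, reflected CYP2C9 turnover during a 1 h NADPH-driven reaction at 37C. Enzyme-substrate mix contained 0.4% bovine serum albumin and was preincubated with compound 10 min at room temperature.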
# Sequence of Cytochrome P450 2C9 (Homo sapiens) (P11712 whole entry, looked up): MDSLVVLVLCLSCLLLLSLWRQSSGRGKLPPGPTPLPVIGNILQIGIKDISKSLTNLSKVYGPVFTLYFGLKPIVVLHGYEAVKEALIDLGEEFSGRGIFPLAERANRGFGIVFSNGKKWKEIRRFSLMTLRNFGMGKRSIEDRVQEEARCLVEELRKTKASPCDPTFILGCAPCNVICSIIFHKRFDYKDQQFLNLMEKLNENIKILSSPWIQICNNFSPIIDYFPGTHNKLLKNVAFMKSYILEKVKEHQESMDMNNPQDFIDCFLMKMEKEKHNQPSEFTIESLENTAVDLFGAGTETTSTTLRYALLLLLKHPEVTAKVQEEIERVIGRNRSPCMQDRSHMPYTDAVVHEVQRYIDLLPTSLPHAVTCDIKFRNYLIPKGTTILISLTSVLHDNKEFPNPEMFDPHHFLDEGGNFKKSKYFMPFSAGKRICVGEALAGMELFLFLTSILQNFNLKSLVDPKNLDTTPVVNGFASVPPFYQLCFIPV
# Sequence of Cytochrome P450 2D6 (Homo sapiens) (P10635 whole entry, looked up): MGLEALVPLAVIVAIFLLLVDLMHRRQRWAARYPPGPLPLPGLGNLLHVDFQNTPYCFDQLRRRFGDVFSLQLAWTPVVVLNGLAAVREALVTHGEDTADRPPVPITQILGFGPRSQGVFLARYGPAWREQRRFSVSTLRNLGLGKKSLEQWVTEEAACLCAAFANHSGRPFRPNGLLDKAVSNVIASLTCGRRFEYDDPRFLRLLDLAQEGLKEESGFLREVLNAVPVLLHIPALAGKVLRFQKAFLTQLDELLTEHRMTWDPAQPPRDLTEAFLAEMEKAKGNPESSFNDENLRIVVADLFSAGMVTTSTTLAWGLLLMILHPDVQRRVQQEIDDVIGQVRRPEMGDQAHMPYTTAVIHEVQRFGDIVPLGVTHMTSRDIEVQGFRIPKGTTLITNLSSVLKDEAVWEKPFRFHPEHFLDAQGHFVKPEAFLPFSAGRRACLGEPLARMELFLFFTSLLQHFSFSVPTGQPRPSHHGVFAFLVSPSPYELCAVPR
# Sequence of Calcium and integrin-binding protein 1 (Homo sapiens) (Q99828 whole entry, looked up): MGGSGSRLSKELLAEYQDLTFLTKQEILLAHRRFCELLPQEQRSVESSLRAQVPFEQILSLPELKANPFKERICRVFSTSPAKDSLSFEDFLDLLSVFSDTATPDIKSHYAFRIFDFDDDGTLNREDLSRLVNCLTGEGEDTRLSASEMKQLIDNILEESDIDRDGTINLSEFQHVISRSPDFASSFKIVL
# Sequence of Single-stranded DNA cytosine deaminase (Homo sapiens) (Q9GZX7 whole entry, looked up): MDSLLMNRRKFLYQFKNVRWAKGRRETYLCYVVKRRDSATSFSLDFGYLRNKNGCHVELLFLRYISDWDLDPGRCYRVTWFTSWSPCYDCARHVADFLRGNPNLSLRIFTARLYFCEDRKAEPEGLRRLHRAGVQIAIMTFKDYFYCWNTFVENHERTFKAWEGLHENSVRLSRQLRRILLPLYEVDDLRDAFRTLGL
structure (smiles),measurement,setting,value
CN[C@H](CC(C)C)C(=O)N[C@H]1C(=O)N[C@@H](CC(N)=O)C(=O)N[C@@H]2C(=O)N[C@H]3C(=O)N[C@H](C(=O)N[C@H](C(=O)O)c4cc(O)cc(O)c4-c4cc3ccc4O)[C@H](O)c3ccc(c(Cl)c3)Oc3cc2cc(c3O[C@@H]2O[C@H](CO)[C@@H](O)[C@H](O)[C@@H]2O[C@H]2C[C@](C)(N)[C@H](O)[C@H](C)O2)Oc2ccc(cc2Cl)[C@H]1O,outcome,[1],inactive
same,outcome,[2],inactive
same,outcome,[3],inactive
same,Potency,[4],inactive
CC(C=CC1=C(C)CCCC1(C)C)=CC=CC(C)=CC(=O)Nc1ccc(O)cc1,Potency,[4],inactive
CCN(CC)CCCCNc1ncc2c(n1)N(C)C(=O)N(c1c(Cl)c(OC)cc(OC)c1Cl)C2,Potency,[4],inactive
COc1cccc2c1C(=O)c1c(O)c3c(c(O)c1C2=O)C[C@@](O)(C(=O)CO)C[C@@H]3O[C@H]1C[C@H](N)[C@H](OC2CCCCO2)[C@H](C)O1 (stereo partly specified),Potency,[5],2.62 µM (active) and 2.34 µM (active)
same,outcome,[6],inactive
COc1ccnc2[nH]cc(C(=O)C(=O)N3CCN(C(=O)c4ccccc4)C[C@@H]3C)c12,Potency,[4],inactive
CC(=O)OCC(=O)[C@@]1(O)CC[C@H]2[C@@H]3CCC4=CC(=O)CC[C@]4(C)[C@@H]3C(=O)C[C@@]21C,Potency,[4],inactive
Cc1coc2c1C(=O)C(=O)c1c-2ccc2c(C)cccc12,Potency,[7],39.8 µM (active)
same,Potency,[4],inactive
same,Potency,[8],3.38 µM (active)
same,Potency,[9],9.52 µM (active)
CC(C)C[C@H](NC(=O)CNC(=O)c1cc(Cl)ccc1Cl)B1OC(=O)CC(CC(=O)O)(C(=O)O)O1 (stereo partly specified),Potency,[5],294 nM (active)
same,Potency,[4],inactive
same,Potency,[9],inactive
CCOC(=O)[C@H](CCc1ccccc1)N[C@@H](C)C(=O)N1[C@@H](C(=O)O)C[C@H]2CCC[C@@H]21,Potency,[4],inactive
Cn1cc(-c2ccc3ncc(Cc4ccc5ncccc5c4)n3n2)cn1,Potency,[5],inactive
same,Potency,[4],inactive
same,Potency,[8],12 µM (active)
same,Potency,[9],0.756 µM (active)
NS(=O)(=O)OC[C@@H]1C[C@@H](n2ccc3c(N[C@H]4CCc5ccccc54)ncnc32)C[C@H]1O,Potency,[4],inactive
COc1ccc2cc([S+]([O-])Cc3ncc(C)c(OC)c3C)nc2c1,outcome,[1],inactive
same,outcome,[2],inactive
same,outcome,[3],inactive
same,Potency,[4],inactive
O=C(O)C=Cc1ccc(Cn2ccnc2)cc1,Potency,[4],inactive
C[C@H]1COc2c(N3CCN(C)CC3)c(F)cc3c(=O)c(C(=O)O)cn1c23,Potency,[5],inactive
same,outcome,[6],inactive
COc1ccc(C[C@@H](C)[C@@H](C)Cc2ccc(OC)c(OC)c2)cc1OC,Potency,[5],inactive
same,Potency,[4],inactive
same,Potency,[9],3.01 µM (active)
Cc1cnc(Nc2ccc(N3CCN(C)CC3)cc2)nc1Nc1cccc(S(=O)(=O)NC(C)(C)C)c1,Potency,[5],11700 nM (active)
same,Potency,[4],inactive
same,Potency,[9],inactive
CN1CCCN(C(=O)c2cccc(-c3ccc(C=C4C(=O)Nc5ccc(Cl)cc54)o3)c2)CC1,Potency,[7],35.5 µM (active)
same,outcome,[6],inactive
CC1(C)[C@H](O[C@H]2O[C@H](C(=O)O)[C@@H](O)[C@H](O)[C@H]2O[C@@H]2O[C@H](C(=O)O)[C@@H](O)[C@H](O)[C@H]2O)CC[C@@]2(C)[C@H]1CC[C@]1(C)[C@H]2C(=O)C=C2[C@H]3C[C@@](C)(C(=O)O)CC[C@]3(C)CC[C@]21C,Potency,[4],inactive
CNC(=O)c1ccc(Nc2cc(Nc3ccccc3S(=O)(=O)C(C)C)c3cc[nH]c3n2)nc1,Potency,[4],inactive
Cc1cnn(C)c1C(=O)Nc1cc(Nc2ccc3c(C=Cc4ccccn4)n[nH]c3c2)ccc1F,Potency,[4],inactive
CCCc1nc(C(C)(C)O)c(C(=O)O)n1Cc1ccc(-c2ccccc2-c2nn[nH]n2)cc1,Potency,[5],inactive
same,Potency,[4],inactive
same,Potency,[8],inactive
same,Potency,[9],inactive
COC1=C(OC)C(=O)C(CC=C(C)CCC=C(C)CCC=C(C)CCC=C(C)CCC=C(C)CCC=C(C)CCC=C(C)CCC=C(C)CCC=C(C)CCC=C(C)C)=C(C)C1=O,Potency,[4],inactive
C=C1CCC2[C@](C)(CO)C(O)CC[C@]2(C)C1CC=C1C(=O)OCC1O (stereo partly specified),Potency,[4],inactive
same,outcome,[6],inactive
CN(C)c1ccc(C(=O)NCCCCCCC(=O)NO)cc1,Potency,[4],inactive
same,outcome,[6],inactive
CN[C@H]1[C@@H](O)[C@@H]2O[C@@H]3O[C@H](C)CC(=O)[C@]3(O)O[C@@H]2[C@@H](NC)[C@H]1O,Potency,[4],inactive
same,outcome,[6],inactive
Cc1cnc(NC(=O)Nc2cc(Br)c(C)cc2OC[C@@H]2CNCCO2)cn1,Potency,[4],inactive
same,outcome,[6],inactive
COc1cc(C(=O)NC2CCN(C)CC2)ccc1Nc1ncc2c(n1)N(C1CCCC1)CCC(=O)N2C(C)C,Potency,[4],inactive
C=CC1=C(C(=O)O)N2C(=O)[C@@H](NC(=O)C(=NO)c3csc(N)n3)[C@H]2SC1,Potency,[4],inactive

# Reference: PubChem BioAssay (NCATS)
